Seven compounds from PubChem BioAssay (Tox21) can be followed below.

Test [1] is described as follows: qHTS assay to identify small molecule agonists of the hypoxia (HIF-1) signaling pathway - cell viability counter screen (AID 1224844; calls by dose curve; note: nearly all actives have a fitted effect of over 50% in size; note: potency is the fitted concentration of half-maximal effect). An outline of the steps: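 HRE-bla ME-180 cells, 2,000/well in 0.5% dialyzed FBS medium, treated 17 h at 37C with compounds. Viability read in the same wells as the bla reporter, by CellTiter-Glo luminescence after 30 min at room temperature.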

Test [2] is described as follows: qHTS assay to identify small molecule agonists of H2AX (AID 1224845; active = well fitted activation curve with a large enough effect in the signal ratio in the repeat runs, not every such curve was filed as active; the % refers to the signal ratio). An outline of the steps: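 Wild-type CHO-K1 cells, plated overnight, exposed 3hr at 37C to 15 concentrations (0.76% DMSO final). Lysed, then HTRF anti-pH2AX (S139) cryptate and anti-H2AX-d2 antibodies, 24 hr room temperature; 665/620 nm emission read.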
Background: Quantitative high-throughput screening tests each substance at several concentrations.

Test [3] can be described thus: qHTS assay to identify small molecule agonists of the hypoxia (HIF-1) signaling pathway (AID 1224846; active = well fitted activation curve with a large enough effect in the signal ratio in the repeat runs, not every such curve was filed as active; the % refers to the signal ratio). An outline of the steps: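 HRE-bla ME-180 beta-lactamase reporter cells in medium with 0.5% dialyzed FBS, pre-incubated 5 h then exposed to compounds 17 h at 37C, 5% CO2; reporter induction read with CCF4-AM FRET substrate.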
Test [4] in a line: qHTS assay to identify small molecule antagonists of the estrogen related receptor (ERR) signaling pathway from Tox21 library (AID 1224848). Note: nearly all actives have a fitted effect of over 50% in size. An outline of the steps:
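ERR reporter cell line (from NTP) seeded 2,000 cells/well, rested 6 h at 37 C/5% CO2, then pin-dosed with compounds in DMSO. After 18 h at 37 C, ONE-Glo added; luminescence read after 30 min at room temperature.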

The nature of test [5]: qHTS assay to identify small molecule agonists of the estrogen related receptor (ERR) signaling pathway from Tox21 library (AID 1224849; calls by dose curve; note: nearly all actives have a fitted effect of over 15% in size). The following applies: ERR reporter cell line, ONE-Glo luciferase, 18 h; at 92.4 µM (top of the series). An outline of the steps: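 ERR reporter cells (NTP line) pre-incubated 6 hours at 37 C, then exposed to compounds for 18 hours at 37 C. ONE-Glo luciferase luminescence was read after 30 minutes at room temperature.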

A short description of test [6]: qHTS RealTime-Glo MT Cell Viability Assay in HepG2 cells - 24 hour (AID 1224867). Note: nearly all actives have a fitted effect of over 50% in size. An outline of the steps:
(§1)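 Cells + NanoLuc/prosubstrate dispensed (600 cells/well) → 5 h at 37 C/5% CO2 → compounds in DMSO transferred → 40 h incubation at 37 C, luminescence read at 0, 8, 16, 24, 32, 40 h.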

Test [7] in a line: qHTS RealTime-Glo MT Cell Viability Assay in HEK293 cells - 32 hour (AID 1224868). Note: top concentration of the series differs between compounds; nearly all actives have a fitted effect of over 50% in size. An outline of the steps: (§2)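 Tox21 10K qHTS, HEK293, 600 cells/well, RealTime-Glo reagent co-dispensed with cells; 5 h preincubation, compound by pintool, 37 C, luminescence at 0–40 h.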
Test [8] is described as follows: A CellTox Green Cytotoxicity Assay to monitor cytotoxicity in HEK293 cells - 0 hour (AID 1224869). Note: nearly all actives have a fitted effect of over 50% in size. An outline of the steps:
(§3)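 HEK293 cells, 600/well, were preincubated 5 hours and then exposed to compounds at 37 C for up to 40 hours. A cell-impermeant cyanine dye staining dead-cell DNA was read by fluorescence at 0, 8, 16, 24, 32 and 40 h time points.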

A short description of test [9]: qHTS RealTime-Glo MT Cell Viability Assay in HepG2 cells - 40 hour (AID 1224870). Note: nearly all actives have a fitted effect of over 50% in size. An outline of the steps: (§4)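 HepG2 cells (600/well) mixed with RealTime-Glo MT reagent, settled 5 h at 37 C/5% CO2 before compound addition. Nonlytic NanoLuc luminescence from viable-cell prosubstrate reduction read repeatedly during 40 h treatment at 37 C.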
A short description of test [10]: A CellTox Green Cytotoxicity Assay to monitor cytotoxicity in HEK293 cells - 40 hour (AID 1224871). Note: nearly all actives have a fitted effect of over 45% in size. An outline of the steps: as §3
Test [11] is described as follows: qHTS RealTime-Glo MT Cell Viability Assay in HEK293 cells - 16 hour (AID 1224872). An outline of the steps: as §2
Test [12] is described as follows: qHTS RealTime-Glo MT Cell Viability Assay in HepG2 cells - 8 hour (AID 1224873). Note: nearly all actives have a fitted effect of over 55% in size. An outline of the steps:
as §4

Test [13] is described as follows: qHTS RealTime-Glo MT Cell Viability Assay in HEK293 cells - 40 hour (AID 1224874). Note: nearly all actives have a fitted effect of over 50% in size. The following applies: RealTime-Glo luminescence; max response: stronger effect = lower value. An outline of the steps: (§5)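 600 cells/well were plated with the nonlytic NanoLuc/prosubstrate reagent, pre-incubated 5 h, then given 23 nL of compound in DMSO. Incubation at 37 C for 40 h, with luminescence from viable-cell-reduced substrate read repeatedly from 0 h.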

Test [14] can be described thus: A CellTox Green Cytotoxicity Assay to monitor cytotoxicity in HEK293 cells - 24 hour (AID 1224875). Note: nearly all actives have a fitted effect of over 45% in size. An outline of the steps: as §3
The nature of test [15]: A CellTox Green Cytotoxicity Assay to monitor cytotoxicity in HepG2 cells - 16 hour (AID 1224876). Note: nearly all actives have a fitted effect of over 45% in size. An outline of the steps: (§6)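 HepG2 cells, 600/well, preincubated 5 h with CellTox Green dye, then exposed to Tox21 compounds in DMSO at 37 C for up to 40 h. Dead-cell DNA fluorescence read at the indicated time point.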
Test [16] is described as follows: qHTS RealTime-Glo MT Cell Viability Assay in HepG2 cells - 32 hour (AID 1224877). Note: nearly all actives have a fitted effect of over 55% in size. An outline of the steps:
as §1

Test [17] is described as follows: A CellTox Green Cytotoxicity Assay to monitor cytotoxicity in HepG2 cells - 24 hour (AID 1224878). Note: nearly all actives have a fitted effect of over 45% in size. An outline of the steps:
as §6

Test [18] can be described thus: A CellTox Green Cytotoxicity Assay to monitor cytotoxicity in HepG2 cells - 40 hour (AID 1224879). Note: nearly all actives have a fitted effect of over 40% in size. An outline of the steps:
as §6

Test [19] can be described thus: qHTS RealTime-Glo MT Cell Viability Assay in HEK293 cells - 0 hour (AID 1224880). An outline of the steps:
as §5

Test [20] can be described thus: qHTS assay to identify small molecule agonists of H2AX - cell viability counter screen (AID 1224847; calls by dose curve; note: top concentration of the series differs between compounds; nearly all actives have a fitted effect of over 30% in size). An outline of the steps:
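Viability of CHO-K1 (wild type) cells after 3 hr compound exposure was measured by CellTiter-Glo luminescence.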

The structures appear in SMILES notation. A number with no mark means an inactive call. Results filed as inconclusive are left out. The source made the active and inactive calls. Unless noted, calls come from the whole dose curve; as a rule, active = well fitted curve in the direction sought with a large enough effect in the repeat runs; inconclusive = weak or mixed curves; inactive = no such curve, though single readings can be large; an effect the other way counts as inactive or inconclusive.
% is set by controls: 0 for no effect and ±100 for the full control effect.

Regarding `C=C(C)C(=O)OCCCCOC(=O)C(=C)C`, the Potency result in test [1], in test [2], in test [4], in test [6], in [7] and in test [8] was “inactive” in each case. In addition, the Potency entry in [9], in test [10], in test [11], in [12], in [14] and in test [15] was “inactive” in each case. In addition, the Potency result in test [16], in test [17] and in test [18] was “inactive” throughout. For the same compound, the compound was classed as inactive in [3] and in test [19]. For the same compound, the activity change, positive = activation in [5] was 2.2%. Also, the max response in [13] was 5.43%.
Regarding `CCCCCCCCCCCCCCCl`, the Potency result in test [1], in test [2], in [20], in [6], in [7] and in [8] was “inactive” each time. The Potency result in [9], in [10], in test [11], in test [12], in [15] and in [16] was “inactive” each time. For the same compound, the Potency result in test [17] and in [18] was “inactive” throughout. Further, the compound was classed as inactive in [3] and in [19]. The max response in [13] is 1.34%.
Turning to `O=CC=O`, the Potency entry in test [1], in test [2], in test [20], in [6], in [7] and in test [9] was “inactive” in each case. Moreover, the Potency entry in test [10], in test [11], in [12], in [15], in test [16] and in test [17] was “inactive” throughout. Further, in test [18], the Potency entry is “inactive”. Besides, the compound was called inactive in test [3] and in [19]. For the same compound, the max response in [13] is 2.31%.
Turning to `COP(=O)(OC)OC(Br)C(Cl)(Cl)Br` (centres undefined), the Potency in test [1] was 43.6 µM (active). Further, the Potency result in test [2], in test [20], in [6], in test [8], in test [9] and in test [12] was “inactive” throughout. Moreover, the Potency entry in test [14], in test [15], in [16], in test [17] and in [18] was “inactive” in each case. The outcome in test [3] and in [19] was inactive.
`O=C(N/N=C/c1ccc([N+](=O)[O-])o1)c1cc([N+](=O)[O-])cc([N+](=O)[O-])c1O`: the Potency result in test [1], in test [2], in [20], in test [7], in test [8] and in test [9] was “inactive” throughout. Also, the Potency result in test [10], in test [11], in test [12], in [14], in [15] and in test [16] was “inactive” in each case. Further, in [17], the Potency entry was “inactive”. The result in test [3] and in test [19] was inactive. The max response in test [13] was 8.45%.
As for `O=C1NC(=O)C(=O)C(=O)N1`, the Potency result in [1], in test [2], in [20], in test [6], in test [7] and in [8] was “inactive” in each case. Besides, the Potency entry in test [9], in [11], in test [12], in test [14], in test [15] and in test [16] was “inactive” in each case. The Potency entry in test [17] was “inactive”. In addition, the compound was called inactive in test [3] and in test [19]. In addition, the max response in test [13] was 6.33%.
For the compound `COC(=O)Cc1ccccc1`, the Potency entry in test [1], in [2], in test [20], in [7], in test [8] and in test [9] was “inactive” in each case. Further, the Potency result in [11], in test [12], in [14], in [15], in [16] and in [17] was “inactive” each time. Besides, the Potency result in test [18] was “inactive”. Moreover, the result in [3] and in test [19] was inactive. Also, the max response in [13] is 7.1%.
